biological target: AgAbp1; experiment: SPOT peptide array binding signal intensity (averaged, normalized) (arbitrary units (background-subtracted, floor 0; scale differs between SH3 domains)); higher = stronger binding of the SH3 domain to the peptide
Summary of the method: (§1)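 Binding signal refers to normalized, background-subtracted spot intensity averaged over replicates, expressed in arbitrary units that differ between domains. GST-fused SH3 domains from four yeast species were incubated at 10 μg/ml overnight at 4°C on cellulose membranes of synthetic 15-mer peptides with cysteines replaced by serines. Bound protein was detected with anti-GST antibody, an HRP anti-mouse secondary and luminol, and quantified with Genespotter.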

Binder | SPOT peptide array binding signal intensity
GRLRPKRIAPWHLIQ | 84.5

biological target: AgBbc1; experiment: as above
Summary of the method: as §1

Binder | SPOT peptide array binding signal intensity
GRLRPKRIAPWHLIQ | 22.8

biological target: AgBem1-D1; experiment: as above
Summary of the method: as §1

Binder | SPOT peptide array binding signal intensity
GRLRPKRIAPWHLIQ | 21

biological target: AgBzz1-D1; experiment: as above
Summary of the method: as §1

Binder | SPOT peptide array binding signal intensity
GRLRPKRIAPWHLIQ | 22

biological target: AgBzz1-D2; experiment: as above
Summary of the method: as §1

Binder | SPOT peptide array binding signal intensity
GRLRPKRIAPWHLIQ | 15.5

biological target: AgCyk3; experiment: as above
Summary of the method: as §1

Binder | SPOT peptide array binding signal intensity
GRLRPKRIAPWHLIQ | 4

biological target: AgFus1; experiment: as above
Summary of the method: as §1

Binder | SPOT peptide array binding signal intensity
GRLRPKRIAPWHLIQ | 106

biological target: AgHof1; experiment: as above
Summary of the method: as §1

Binder | SPOT peptide array binding signal intensity
GRLRPKRIAPWHLIQ | 15

biological target: AgHse1; experiment: as above
Summary of the method: as §1

Binder | SPOT peptide array binding signal intensity
GRLRPKRIAPWHLIQ | 542

biological target: AgLsb1; experiment: as above
Summary of the method: as §1

Binder | SPOT peptide array binding signal intensity
GRLRPKRIAPWHLIQ | ≤ 0

biological target: AgLsb4; experiment: as above
Summary of the method: as §1

Binder | SPOT peptide array binding signal intensity
GRLRPKRIAPWHLIQ | 36

biological target: AgMyo5; experiment: as above
Summary of the method: as §1

Binder | SPOT peptide array binding signal intensity
GRLRPKRIAPWHLIQ | 0.5

biological target: AgNbp2; experiment: as above
Summary of the method: as §1

Binder | SPOT peptide array binding signal intensity
GRLRPKRIAPWHLIQ | 590

biological target: AgRvs167; experiment: as above
Summary of the method: as §1

Binder | SPOT peptide array binding signal intensity
GRLRPKRIAPWHLIQ | 3.83

biological target: AgSho1; experiment: as above
Summary of the method: as §1

Binder | SPOT peptide array binding signal intensity
GRLRPKRIAPWHLIQ | ≤ 0

biological target: AgSla1-D1-D2; experiment: as above
Summary of the method: as §1

Binder | SPOT peptide array binding signal intensity
GRLRPKRIAPWHLIQ | 44

biological target: AgSla1-D3; experiment: as above
Summary of the method: as §1

Binder | SPOT peptide array binding signal intensity
GRLRPKRIAPWHLIQ | 2.5

biological target: CaAbp1-D1; experiment: as above
Summary of the method: as §1

Binder | SPOT peptide array binding signal intensity
GRLRPKRIAPWHLIQ | 1010

biological target: CaAbp1-D2; experiment: as above
Summary of the method: as §1

Binder | SPOT peptide array binding signal intensity
GRLRPKRIAPWHLIQ | 666

biological target: CaBbc1; experiment: as above
Summary of the method: as §1

Binder | SPOT peptide array binding signal intensity
GRLRPKRIAPWHLIQ | 156

biological target: CaBem1-D1; experiment: as above
Summary of the method: as §1

Binder | SPOT peptide array binding signal intensity
GRLRPKRIAPWHLIQ | 26

biological target: CaBzz1-D1; experiment: as above
Summary of the method: as §1

Binder | SPOT peptide array binding signal intensity
GRLRPKRIAPWHLIQ | 73

biological target: CaBzz1-D2; experiment: as above
Summary of the method: as §1

Binder | SPOT peptide array binding signal intensity
GRLRPKRIAPWHLIQ | 79.2

biological target: CaCyk3; experiment: as above
Summary of the method: as §1

Binder | SPOT peptide array binding signal intensity
GRLRPKRIAPWHLIQ | 112

biological target: CaFus1; experiment: as above
Summary of the method: as §1

Binder | SPOT peptide array binding signal intensity
GRLRPKRIAPWHLIQ | 178

biological target: CaHof1; experiment: as above
Summary of the method: as §1

Binder | SPOT peptide array binding signal intensity
GRLRPKRIAPWHLIQ | 0.75

biological target: CaHse1; experiment: as above
Summary of the method: as §1

Binder | SPOT peptide array binding signal intensity
GRLRPKRIAPWHLIQ | 11.8

biological target: CaLsb1; experiment: as above
Summary of the method: as §1

Binder | SPOT peptide array binding signal intensity
GRLRPKRIAPWHLIQ | ≤ 0

biological target: CaLsb4; experiment: as above
Summary of the method: as §1

Binder | SPOT peptide array binding signal intensity
GRLRPKRIAPWHLIQ | 67

biological target: CaMyo5; experiment: as above
Summary of the method: as §1

Binder | SPOT peptide array binding signal intensity
GRLRPKRIAPWHLIQ | 2.5

biological target: CaNbp2; experiment: as above
Summary of the method: as §1

Binder | SPOT peptide array binding signal intensity
GRLRPKRIAPWHLIQ | 1940

biological target: CaRvs167; experiment: as above
Summary of the method: as §1

Binder | SPOT peptide array binding signal intensity
GRLRPKRIAPWHLIQ | 9.17

biological target: CaRvs167-3; experiment: as above
Summary of the method: as §1

Binder | SPOT peptide array binding signal intensity
GRLRPKRIAPWHLIQ | 49.2

biological target: CaSho1; experiment: as above
Summary of the method: as §1

Binder | SPOT peptide array binding signal intensity
GRLRPKRIAPWHLIQ | 174

biological target: CaSla1-D1-D2; experiment: as above
Summary of the method: as §1

Binder | SPOT peptide array binding signal intensity
GRLRPKRIAPWHLIQ | 143

biological target: CaSla1-D3; experiment: as above
Summary of the method: as §1

Binder | SPOT peptide array binding signal intensity
GRLRPKRIAPWHLIQ | 1

biological target: ScAbp1; experiment: as above
Summary of the method: as §1

Binder | SPOT peptide array binding signal intensity
GRLRPKRIAPWHLIQ | 13

biological target: ScBbc1; experiment: as above
Summary of the method: as §1

Binder | SPOT peptide array binding signal intensity
GRLRPKRIAPWHLIQ | 24.5

biological target: ScBem1-D1; experiment: as above
Summary of the method: as §1

Binder | SPOT peptide array binding signal intensity
GRLRPKRIAPWHLIQ | 8.5

biological target: ScBzz1-D1; experiment: as above
Summary of the method: as §1

Binder | SPOT peptide array binding signal intensity
GRLRPKRIAPWHLIQ | 0.5

biological target: ScBzz1-D2; experiment: as above
Summary of the method: as §1

Binder | SPOT peptide array binding signal intensity
GRLRPKRIAPWHLIQ | 3

biological target: ScCyk3; experiment: as above
Summary of the method: as §1

Binder | SPOT peptide array binding signal intensity
GRLRPKRIAPWHLIQ | 242

biological target: ScFus1; experiment: as above
Summary of the method: as §1

Binder | SPOT peptide array binding signal intensity
GRLRPKRIAPWHLIQ | 106

biological target: ScHof1; experiment: as above
Summary of the method: as §1

Binder | SPOT peptide array binding signal intensity
GRLRPKRIAPWHLIQ | 0.25

biological target: ScHse1; experiment: as above
Summary of the method: as §1

Binder | SPOT peptide array binding signal intensity
GRLRPKRIAPWHLIQ | 1020

biological target: ScLsb1; experiment: as above
Summary of the method: as §1

Binder | SPOT peptide array binding signal intensity
GRLRPKRIAPWHLIQ | 2.5

biological target: ScLsb2; experiment: as above
Summary of the method: as §1

Binder | SPOT peptide array binding signal intensity
GRLRPKRIAPWHLIQ | 2

biological target: ScLsb3; experiment: as above
Summary of the method: as §1

Binder | SPOT peptide array binding signal intensity
GRLRPKRIAPWHLIQ | 131

biological target: ScLsb4; experiment: as above
Summary of the method: as §1

Binder | SPOT peptide array binding signal intensity
GRLRPKRIAPWHLIQ | 2

biological target: ScMyo3; experiment: as above
Summary of the method: as §1

Binder | SPOT peptide array binding signal intensity
GRLRPKRIAPWHLIQ | 1

biological target: ScMyo5; experiment: as above
Summary of the method: as §1

Binder | SPOT peptide array binding signal intensity
GRLRPKRIAPWHLIQ | 1.5

biological target: ScNbp2; experiment: as above
Summary of the method: as §1

Binder | SPOT peptide array binding signal intensity
GRLRPKRIAPWHLIQ | 1940

biological target: ScPex13; experiment: as above
Summary of the method: as §1

Binder | SPOT peptide array binding signal intensity
GRLRPKRIAPWHLIQ | 10

biological target: ScRvs167; experiment: as above
Summary of the method: as §1

Binder | SPOT peptide array binding signal intensity
GRLRPKRIAPWHLIQ | 27.7

biological target: ScSho1; experiment: as above
Summary of the method: as §1

Binder | SPOT peptide array binding signal intensity
GRLRPKRIAPWHLIQ | 195

biological target: ScSla1-D1-D2; experiment: as above
Summary of the method: as §1

Binder | SPOT peptide array binding signal intensity
GRLRPKRIAPWHLIQ | 134

biological target: ScSla1-D3; experiment: as above
Summary of the method: as §1

Binder | SPOT peptide array binding signal intensity
GRLRPKRIAPWHLIQ | 5

biological target: SpAbp1-D1; experiment: as above
Summary of the method: as §1

Binder | SPOT peptide array binding signal intensity
GRLRPKRIAPWHLIQ | 226

biological target: SpBbc1; experiment: as above
Summary of the method: as §1

Binder | SPOT peptide array binding signal intensity
GRLRPKRIAPWHLIQ | 1

biological target: SpBzz1-D1; experiment: as above
Summary of the method: as §1

Binder | SPOT peptide array binding signal intensity
GRLRPKRIAPWHLIQ | 228

biological target: SpBzz1-D2; experiment: as above
Summary of the method: as §1

Binder | SPOT peptide array binding signal intensity
GRLRPKRIAPWHLIQ | 1.5

biological target: SpCyk3; experiment: as above
Summary of the method: as §1

Binder | SPOT peptide array binding signal intensity
GRLRPKRIAPWHLIQ | 7

biological target: SpHof1; experiment: as above
Summary of the method: as §1

Binder | SPOT peptide array binding signal intensity
GRLRPKRIAPWHLIQ | 70

biological target: SpHof1-2; experiment: as above
Summary of the method: as §1

Binder | SPOT peptide array binding signal intensity
GRLRPKRIAPWHLIQ | 1.5

biological target: SpHof1-3; experiment: as above
Summary of the method: as §1

Binder | SPOT peptide array binding signal intensity
GRLRPKRIAPWHLIQ | 299

biological target: SpHse1; experiment: as above
Summary of the method: as §1

Binder | SPOT peptide array binding signal intensity
GRLRPKRIAPWHLIQ | 309

biological target: SpLsb1; experiment: as above
Summary of the method: as §1

Binder | SPOT peptide array binding signal intensity
GRLRPKRIAPWHLIQ | 5.5

biological target: SpLsb4; experiment: as above
Summary of the method: as §1

Binder | SPOT peptide array binding signal intensity
GRLRPKRIAPWHLIQ | 95.5

biological target: SpMyo1; experiment: as above
Summary of the method: as §1

Binder | SPOT peptide array binding signal intensity
GRLRPKRIAPWHLIQ | 2.5

biological target: SpNbp2; experiment: as above
Summary of the method: as §1

Binder | SPOT peptide array binding signal intensity
GRLRPKRIAPWHLIQ | 110

biological target: SpPex13; experiment: as above
Summary of the method: as §1

Binder | SPOT peptide array binding signal intensity
GRLRPKRIAPWHLIQ | 4

biological target: SpRvs167; experiment: as above
Summary of the method: as §1

Binder | SPOT peptide array binding signal intensity
GRLRPKRIAPWHLIQ | 9

biological target: SpSla1-D1-D2; experiment: as above
Summary of the method: as §1

Binder | SPOT peptide array binding signal intensity
GRLRPKRIAPWHLIQ | ≤ 0

biological target: SpSla1-D3; experiment: as above
Summary of the method: as §1

Binder | SPOT peptide array binding signal intensity
GRLRPKRIAPWHLIQ | ≤ 0

Reference: the supplement of paper PMC4466140
